# Test results reported in PubChem BioAssay.
# The source made the active and inactive calls.
# Key:
# [1] = small molecules captured by biotinylated probe aFSTL3 – biochemical, small-molecule microarray, fluorescence 635/667, stem cell growth factor project, primary screen (AID 1064); settings: higher = more signal;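 also: measures binding of the biotinylated anti-FSTL3 antibody to printed compounds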
# [2] = binders from COS7 lysate, DM2A8 probe, primary screen, torsin A project, cell lysate, small-molecule microarray, fluorescence 635/667 (AID 1065); settings: higher = more signal, COS7 lysate expressing mutant human TOR1A
# [3] = small molecules captured by biotinylated probe aFGF2 – biochemical, small-molecule microarray, fluorescence 635/667, stem cell growth factor project, primary screen (AID 1067); settings: higher = more signal;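 also: measures binding of biotinylated aFGF2 protein to printed compounds on slides; z-score merges feature fluorescence and signal-to-noise across triplicate slides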
# [4] = small molecules captured by biotinylated probe aFGF10 – biochemical, small-molecule microarray, fluorescence 635/667, stem cell growth factor project, primary screen (AID 1071); settings: higher = more signal;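 also: score merges 667 nm spot intensity and signal to noise from triplicate slides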
# [5] = biological target: Neurogenic locus notch homolog protein 2 (Homo sapiens) (UniProt Q04721); test: small molecules binding Notch2 protein – biochemical, small-molecule microarray, 635 nm fluorescence, stem cell growth factors, primary screen (AID 1073); settings: higher = more signal
# [6] = biological target: Pro-neuregulin-1, membrane-bound isoform (Homo sapiens) (UniProt Q02297); test: small molecules binding neuregulin-1 protein – biochemical, small-molecule microarray, fluorescence 635/667, psychiatric disease protein project, primary screen (AID 1075); settings: NRG1 binding, 635 nm fluorescence, higher = more signal;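 also: score combines 667 nm spot fluorescence with signal to noise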
# [7] = test system: Neuregulin-1 EGF-like domain; test: small molecules binding NRG1 EGF domain – biochemical, small-molecule microarray, 635 nm fluorescence, primary screen (AID 1081); settings: higher = more signal;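 also: binding of the protein to compounds printed on small-molecule microarray slides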
# [8] = FRG1 expression reporter modulators in myotubes – cell-based, C2C12 myotubes, firefly/Renilla luciferase, luminescence, FRG1 inhibition for FSHD, primary screen (AID 1084); settings: FRG1 promoter luciferase, higher = more signal, called active from +8 up or from −8 down
# [9] = small molecules captured by biotinylated probe aFST – biochemical, small-molecule microarray, fluorescence 635/667, stem cell growth factor project, primary screen (AID 1086); settings: higher = more signal;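 also: score merges 667 nm fluorescence with signal-to-noise of each printed compound spot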
# [10] = binders of probe aHhip on microarray, primary screen, stem cell growth factor project, biochemical, small-molecule microarray, fluorescence 635/667 (AID 1087); settings: higher = more signal;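 also: score merges spot fluorescence at 667nm with spot signal to noise ratio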
# [11] = test system: PRMT1 (protein arginine N-methyltransferase 1); test: small molecules binding arginine methyltransferase PRMT1 – biochemical, small-molecule microarray, 635 nm fluorescence, primary screen (AID 1088); settings: higher = more signal;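 also: binding of Prmt1 protein to compounds spotted on small-molecule microarray slides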
# [12] = growth effects on S. cerevisiae YJM789 – YJM789 clinical isolate, OD600, 24 h, basal, primary screen (AID 1089); settings: higher = more signal, called active from +8 up or from −8 down;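 also: growth of clinical yeast isolate S. cerevisiae YJM 789 seeded 1000 cells per well; test concentration not given here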
# [13] = S. pombe growth modifiers, basal conditions – strain 972, OD600, 24 h, no modulator, primary screen (AID 1090);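 also: basal condition with compound alone and no growth modifier present; test concentration not given here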; settings: S. pombe 972 growth, higher = more signal, called active from +8 up or from −8 down
# [14] = budding yeast growth modifiers under rapamycin – strain BY4716, OD600, 96 h, primary screen (AID 1091); also: test concentration not given here; settings: S. cerevisiae BY4716 + rapamycin, higher = more signal, called active from +8 up or from −8 down
# [15] = biological target: Torsin-1A-interacting protein 2 (Homo sapiens) (UniProt Q8NFQ8); test: small molecules binding lysate-expressed LULL1 – cell lysate, human LULL1 lysate, 635/667 nm fluorescence, primary screen (AID 1092); settings: small-molecule microarray, hLULL1 lysate binding, 635 nm fluorescence; higher = more signal;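 also: probe is lysate of COS7 cells overexpressing human LULL1; score merges per-feature 667 nm fluorescence with signal-to-noise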
# [16] = optical density change of DRC41 E. coli – strain DRC41, OD650, 24 h, E. coli filamentation project, primary screen (AID 1093);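 also: MC1000 strain lacking acrAB efflux and sulA so SOS filamentation is blocked; test concentration not given here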; settings: E. coli DRC41 growth, higher = more signal, called active from +8 up or from −8 down
# [17] = probe aLefty2 binding to arrayed compounds – biochemical, biotinylated probe, 635/667 nm fluorescence, primary screen (AID 1094); settings: small-molecule microarray, higher = more signal;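 also: score merges spot fluorescence near 667 nm with spot signal-to-noise ratio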
# [18] = test system: Noggin (protein binding on small-molecule microarray); test: small molecules binding Noggin protein – biochemical, 635/667 nm fluorescence, primary screen (AID 1095); settings: 635 nm fluorescence, higher = more signal;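 also: score merges 667 nm feature fluorescence with signal to noise over triplicate slides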
# [19] = biological target: Neurogenic locus notch homolog protein 3 (Homo sapiens) (UniProt Q9UM47); test: small molecules binding NOTCH3 protein – biochemical, 635/667 nm fluorescence, primary screen (AID 1096); settings: small-molecule microarray, 635 nm fluorescence, higher = more signal
# [20] = probe aEGFR binding to arrayed compounds – biochemical, biotinylated probe, 635/667 nm fluorescence, primary screen (AID 1097); settings: small-molecule microarray, higher = more signal;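 also: probe is a biotinylated anti-EGFR antibody binding compounds printed on slides; score combines fluorescence near 667 nm and signal to noise of each spot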
# Torsin-1A-interacting protein 2 (Homo sapiens), sequence (Q8NFQ8 whole entry, looked up): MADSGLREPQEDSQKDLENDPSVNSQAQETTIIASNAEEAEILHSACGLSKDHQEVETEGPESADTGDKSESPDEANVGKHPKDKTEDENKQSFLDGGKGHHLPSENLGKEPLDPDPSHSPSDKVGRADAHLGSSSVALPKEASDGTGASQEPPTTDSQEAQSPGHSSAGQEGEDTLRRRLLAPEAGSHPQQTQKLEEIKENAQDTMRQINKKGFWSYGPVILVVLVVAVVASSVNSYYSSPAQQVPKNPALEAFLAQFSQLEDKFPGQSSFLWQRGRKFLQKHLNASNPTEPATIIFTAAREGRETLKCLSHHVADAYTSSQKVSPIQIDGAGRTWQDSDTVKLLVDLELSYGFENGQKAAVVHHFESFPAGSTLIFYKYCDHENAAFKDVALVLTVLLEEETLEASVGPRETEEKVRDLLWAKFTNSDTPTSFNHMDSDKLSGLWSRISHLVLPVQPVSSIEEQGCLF
# Neurogenic locus notch homolog protein 2 (Homo sapiens), sequence (Q04721 whole entry, looked up, canonical isoform): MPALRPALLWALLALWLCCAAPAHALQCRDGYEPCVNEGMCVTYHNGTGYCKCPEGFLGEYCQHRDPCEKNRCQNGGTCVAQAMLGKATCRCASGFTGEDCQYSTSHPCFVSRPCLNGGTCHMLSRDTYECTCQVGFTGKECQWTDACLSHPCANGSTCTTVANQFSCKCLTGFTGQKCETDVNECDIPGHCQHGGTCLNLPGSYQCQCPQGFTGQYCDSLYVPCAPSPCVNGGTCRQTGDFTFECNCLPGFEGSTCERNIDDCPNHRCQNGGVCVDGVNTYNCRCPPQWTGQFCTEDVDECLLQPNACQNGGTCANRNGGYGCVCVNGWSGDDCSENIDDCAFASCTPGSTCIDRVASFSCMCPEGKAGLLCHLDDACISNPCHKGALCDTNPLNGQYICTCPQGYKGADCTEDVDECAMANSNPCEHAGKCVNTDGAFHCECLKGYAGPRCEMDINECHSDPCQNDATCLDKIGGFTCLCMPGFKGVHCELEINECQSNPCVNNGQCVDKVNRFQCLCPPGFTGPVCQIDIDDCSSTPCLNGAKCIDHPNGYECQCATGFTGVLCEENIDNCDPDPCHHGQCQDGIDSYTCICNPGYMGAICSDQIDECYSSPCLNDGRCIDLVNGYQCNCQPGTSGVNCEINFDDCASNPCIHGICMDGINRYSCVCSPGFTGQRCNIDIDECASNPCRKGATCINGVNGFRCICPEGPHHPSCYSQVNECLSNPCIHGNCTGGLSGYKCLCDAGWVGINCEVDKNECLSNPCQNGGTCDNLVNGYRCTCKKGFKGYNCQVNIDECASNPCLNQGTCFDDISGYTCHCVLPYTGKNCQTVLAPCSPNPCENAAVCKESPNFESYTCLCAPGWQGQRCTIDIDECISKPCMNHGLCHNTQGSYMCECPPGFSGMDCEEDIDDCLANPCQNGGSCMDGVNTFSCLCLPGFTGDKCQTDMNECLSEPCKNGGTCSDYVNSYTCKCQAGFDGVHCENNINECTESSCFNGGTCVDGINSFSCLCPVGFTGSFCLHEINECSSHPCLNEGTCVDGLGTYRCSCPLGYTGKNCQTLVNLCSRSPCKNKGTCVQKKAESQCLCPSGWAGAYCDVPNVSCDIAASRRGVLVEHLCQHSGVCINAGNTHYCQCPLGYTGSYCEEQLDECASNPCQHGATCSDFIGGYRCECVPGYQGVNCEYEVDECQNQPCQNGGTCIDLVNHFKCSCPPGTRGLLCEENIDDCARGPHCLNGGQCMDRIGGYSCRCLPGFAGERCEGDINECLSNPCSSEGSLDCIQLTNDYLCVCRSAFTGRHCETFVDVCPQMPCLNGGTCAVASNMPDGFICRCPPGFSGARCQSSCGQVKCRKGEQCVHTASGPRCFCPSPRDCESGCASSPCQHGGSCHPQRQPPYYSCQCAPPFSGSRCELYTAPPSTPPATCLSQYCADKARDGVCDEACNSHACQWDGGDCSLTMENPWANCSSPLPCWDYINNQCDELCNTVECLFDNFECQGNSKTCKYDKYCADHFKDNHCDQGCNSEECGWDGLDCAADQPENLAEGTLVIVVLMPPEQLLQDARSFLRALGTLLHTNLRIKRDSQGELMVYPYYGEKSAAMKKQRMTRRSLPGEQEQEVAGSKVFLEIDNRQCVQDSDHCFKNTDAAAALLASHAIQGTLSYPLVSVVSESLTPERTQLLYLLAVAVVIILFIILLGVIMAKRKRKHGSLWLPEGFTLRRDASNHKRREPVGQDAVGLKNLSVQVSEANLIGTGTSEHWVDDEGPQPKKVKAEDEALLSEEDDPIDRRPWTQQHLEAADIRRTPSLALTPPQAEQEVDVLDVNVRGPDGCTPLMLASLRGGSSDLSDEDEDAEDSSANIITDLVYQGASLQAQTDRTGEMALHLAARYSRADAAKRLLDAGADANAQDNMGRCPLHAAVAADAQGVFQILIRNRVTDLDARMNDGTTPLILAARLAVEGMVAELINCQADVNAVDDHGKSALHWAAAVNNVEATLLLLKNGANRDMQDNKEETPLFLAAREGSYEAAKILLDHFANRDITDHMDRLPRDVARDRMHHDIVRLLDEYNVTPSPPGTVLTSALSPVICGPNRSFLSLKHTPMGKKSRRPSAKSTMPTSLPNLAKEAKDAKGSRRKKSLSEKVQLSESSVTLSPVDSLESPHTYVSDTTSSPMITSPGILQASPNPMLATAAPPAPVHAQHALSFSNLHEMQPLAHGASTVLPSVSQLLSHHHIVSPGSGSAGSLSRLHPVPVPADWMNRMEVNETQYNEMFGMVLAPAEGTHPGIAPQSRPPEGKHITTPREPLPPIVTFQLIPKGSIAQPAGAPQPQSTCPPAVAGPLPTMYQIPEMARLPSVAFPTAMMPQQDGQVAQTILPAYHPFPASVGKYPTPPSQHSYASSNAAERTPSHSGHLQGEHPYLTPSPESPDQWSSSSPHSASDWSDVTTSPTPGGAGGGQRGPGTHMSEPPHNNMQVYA
# Pro-neuregulin-1, membrane-bound isoform (Homo sapiens), sequence (Q02297 whole entry, looked up, the tested form may be a part, canonical isoform): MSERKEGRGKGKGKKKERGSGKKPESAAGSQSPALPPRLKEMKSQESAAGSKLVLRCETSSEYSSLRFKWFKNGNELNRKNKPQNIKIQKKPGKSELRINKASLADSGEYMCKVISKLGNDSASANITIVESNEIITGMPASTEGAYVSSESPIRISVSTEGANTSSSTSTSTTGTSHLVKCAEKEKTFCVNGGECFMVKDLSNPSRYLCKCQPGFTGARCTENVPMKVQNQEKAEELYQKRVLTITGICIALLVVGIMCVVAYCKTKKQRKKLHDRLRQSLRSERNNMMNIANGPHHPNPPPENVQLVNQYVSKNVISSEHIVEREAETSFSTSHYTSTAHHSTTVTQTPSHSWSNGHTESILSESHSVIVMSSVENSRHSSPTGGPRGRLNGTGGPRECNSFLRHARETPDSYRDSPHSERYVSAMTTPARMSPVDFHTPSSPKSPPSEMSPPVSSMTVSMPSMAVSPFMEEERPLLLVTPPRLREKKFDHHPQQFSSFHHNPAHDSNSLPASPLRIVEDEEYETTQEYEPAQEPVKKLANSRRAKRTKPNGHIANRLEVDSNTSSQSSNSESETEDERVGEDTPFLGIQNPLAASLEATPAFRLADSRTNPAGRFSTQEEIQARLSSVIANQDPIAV
compound,measurement,setting,value
COC(=O)c1c(CC[C@@H](CO)NC(=O)N[C@@H](Cc2ccccc2)Cn2cc(C3(O)CCCCC3)nn2)oc(C(C)=O)c1C(=O)OC,composite z-score,[1],-0.352
same,composite z-score,[2],1.02
same,composite z-score,[3],-0.0478
same,composite z-score,[4],0.337
same,composite z-score,[5],0.617
same,composite z-score,[6],0.824
same,composite z-score,[7],0.862
same,z-score,[8],1.14 (inactive)
same,composite z-score,[9],0.439
same,composite z-score,[10],-0.0994
same,composite z-score,[11],1.55
same,z-score,[12],-2.65 (inactive)
same,z-score,[13],-1.81 (inactive)
same,z-score,[14],-0.415 (inactive)
same,composite z-score,[15],1.38
same,z-score,[16],1.31 (inactive)
same,composite z-score,[17],-0.0441
same,composite z-score,[18],1.09
same,composite z-score,[19],1.12
same,composite z-score,[20],0.0117
C=CCC(OC(C)=O)[C@@H]1[C@@H](N(Cc2ccc(-c3ccccc3)cc2)C(=O)Cc2ccc(F)cc2)c2cc(OCCCO)ccc2N1C(=O)c1ccc2ccccc2n1 (stereo not given in full),composite z-score,[1],-0.12
same,composite z-score,[2],-0.0608
same,composite z-score,[3],0.0198
same,composite z-score,[4],-0.372
same,composite z-score,[5],0.0329
same,composite z-score,[6],0.164
same,composite z-score,[7],-0.421
same,z-score,[8],-0.649 (inactive)
same,composite z-score,[9],0.167
same,composite z-score,[10],0.0623
same,composite z-score,[11],-0.0414
same,z-score,[12],-0.583 (inactive)
same,z-score,[13],-0.0387 (inactive)
same,z-score,[14],-0.527 (inactive)
same,composite z-score,[15],0.208
same,z-score,[16],1.47 (inactive)
same,composite z-score,[17],-0.057
same,composite z-score,[18],-0.423
same,composite z-score,[19],-0.0833
same,composite z-score,[20],0.44
Cc1ccc(S[C@]2(C(=O)NC3CC3)CC(=O)N(Cc3ccccc3)[C@@H]2c2ccc(CO)cc2)cc1,composite z-score,[1],0.462
same,composite z-score,[2],-1.21
same,composite z-score,[3],-0.118
same,composite z-score,[4],-0.0824
same,composite z-score,[5],-0.764
same,composite z-score,[6],-0.419
same,composite z-score,[7],0.0059
same,z-score,[8],-1.17 (inactive)
same,composite z-score,[9],0.135
same,composite z-score,[10],-0.247
same,composite z-score,[11],0.0655
same,z-score,[12],-0.592 (inactive)
same,z-score,[13],-0.852 (inactive)
same,z-score,[14],-0.168 (inactive)
same,composite z-score,[15],2.08
same,z-score,[16],-0.445 (inactive)
same,composite z-score,[17],0.0704
same,composite z-score,[18],-0.347
same,composite z-score,[19],-0.462
same,composite z-score,[20],-0.0778
CC(C)C(=C=CC[C@H](O)c1cccc(OCCO)c1)C[C@H](O)COCc1ccccc1,composite z-score,[1],-0.222
same,composite z-score,[2],0.0852
same,composite z-score,[3],-0.095
same,composite z-score,[4],0.659
same,composite z-score,[5],-0.139
same,composite z-score,[6],1.67
same,composite z-score,[7],1.13
same,z-score,[8],0.724 (inactive)
same,composite z-score,[9],-0.22
same,composite z-score,[10],-0.0994
same,composite z-score,[11],0.975
same,z-score,[12],-0.0398 (inactive)
same,z-score,[13],0.299 (inactive)
same,z-score,[14],-0.623 (inactive)
same,composite z-score,[15],1.92
same,z-score,[16],0.299 (inactive)
same,composite z-score,[17],-0.0616
same,composite z-score,[18],0.551
same,composite z-score,[19],-0.243
same,composite z-score,[20],-0.081
CCOC(=O)C[C@H]1[C@H](OC(=O)c2ccc(-c3ccccc3)cc2)[C@@H](NC(=O)c2ccc(-c3ccccc3)cc2)c2cc(OCCCO)ccc2N1C(=O)Cc1ccc(OC)cc1,composite z-score,[1],-0.263
same,composite z-score,[2],-0.0676
same,composite z-score,[3],-0.0525
same,composite z-score,[4],0.0168
same,composite z-score,[5],0.306
same,composite z-score,[6],0.168
same,composite z-score,[7],-0.489
same,z-score,[8],0.712 (inactive)
same,composite z-score,[9],0.425
same,composite z-score,[10],-0.226
same,composite z-score,[11],-0.007
same,z-score,[12],-0.907 (inactive)
same,z-score,[13],0.321 (inactive)
same,z-score,[14],0.16 (inactive)
same,composite z-score,[15],0.856
same,z-score,[16],-0.963 (inactive)
same,composite z-score,[17],-0.0196
same,composite z-score,[18],-0.31
same,composite z-score,[19],-0.166
same,composite z-score,[20],-0.0505
CN(C)CCCCCCNC(=O)[C@H]1C[C@H]2C(=O)N[C@@H](CCCCN)C(=O)N2[C@H]1c1ccc(O)cc1,composite z-score,[1],3.42
same,composite z-score,[2],2.29
same,composite z-score,[3],0.762
same,composite z-score,[4],1.14
same,composite z-score,[5],1.27
same,composite z-score,[6],2.51
same,composite z-score,[7],1.5
same,z-score,[8],0.369 (inactive)
same,composite z-score,[9],3.49
same,composite z-score,[10],1.84
same,composite z-score,[11],1.54
same,z-score,[12],-0.329 (inactive)
same,z-score,[13],-2.88 (inactive)
same,z-score,[14],-0.02 (inactive)
same,composite z-score,[15],4.58
same,z-score,[16],-0.151 (inactive)
same,composite z-score,[17],1.76
same,composite z-score,[18],2.02
same,composite z-score,[19],1
same,composite z-score,[20],1.15
O=C1C2C=CC(C(O)c3cccs3)N(Nc3ccccc3F)C2C(=O)N1c1ccccc1 (stereo not given),composite z-score,[1],-0.111
same,composite z-score,[2],0.28
same,composite z-score,[3],-0.0951
same,composite z-score,[4],0.711
same,composite z-score,[5],0.92
same,composite z-score,[6],1.07
same,composite z-score,[7],1.17
same,z-score,[8],0.69 (inactive)
same,composite z-score,[9],0.267
same,composite z-score,[10],-0.196
same,composite z-score,[11],-0.441
same,z-score,[12],-0.471 (inactive)
same,z-score,[13],0.915 (inactive)
same,z-score,[14],-0.867 (inactive)
same,composite z-score,[15],3.17
same,z-score,[16],0.153 (inactive)
same,composite z-score,[17],0.0166
same,composite z-score,[18],-0.226
same,composite z-score,[19],0.476
same,composite z-score,[20],-0.11
O=C1OCCC/C=C\[C@H]2OC34C=CCN(Cn5nnc6ccccc65)C(=O)[C@H]3N(CCCCCO)C(=O)[C@@H]4C12 (stereo not given in full),composite z-score,[1],0.0227
same,composite z-score,[2],-0.126
same,composite z-score,[3],-0.145
same,composite z-score,[4],-0.821
same,composite z-score,[5],-0.919
same,composite z-score,[6],0.865
same,composite z-score,[7],0.443
same,z-score,[8],0.406 (inactive)
same,composite z-score,[9],-0.666
same,composite z-score,[10],-0.206
same,composite z-score,[11],-1.29
same,z-score,[12],-0.401 (inactive)
same,z-score,[13],-0.745 (inactive)
same,z-score,[14],-1.83 (inactive)
same,composite z-score,[15],1.04
same,z-score,[16],0.498 (inactive)
same,composite z-score,[17],-0.114
same,composite z-score,[18],-0.808
same,composite z-score,[19],-0.0037
same,composite z-score,[20],-0.174
C=CC[C@]1(C(=O)N2CCOCC2)N=C(c2ccc(OCCCO)cc2)O[C@H]1c1ccccc1,composite z-score,[1],0.744
same,composite z-score,[2],0.905
same,composite z-score,[3],0.0445
same,composite z-score,[4],0.147
same,composite z-score,[5],0.618
same,composite z-score,[6],2.1
same,composite z-score,[7],1.25
same,z-score,[8],0.54 (inactive)
same,composite z-score,[9],0.374
same,composite z-score,[10],-0.251
same,composite z-score,[11],0.74
same,z-score,[12],-1.8 (inactive)
same,z-score,[13],-2.42 (inactive)
same,z-score,[14],-1.67 (inactive)
same,composite z-score,[15],3.56
same,z-score,[16],0.382 (inactive)
same,composite z-score,[17],-0.0212
same,composite z-score,[18],-0.243
same,composite z-score,[19],0.175
same,composite z-score,[20],-0.165
